An excerpt weighted towards active compounds, which were near 3.1% of everything screened.
Rin1-Abl PPI inh = human Rin1-Abl interaction inhibition; inhibition, % at 7.35 µM; P00519+Q13671; AID 588664; 360,000 compounds, 0.4% hits; TR-FRET Rin1/Abl binding, biochemical; in the data active = inhibition above about 5%, passing the limit was not always enough
Target sequence (P00519 whole entry, looked up): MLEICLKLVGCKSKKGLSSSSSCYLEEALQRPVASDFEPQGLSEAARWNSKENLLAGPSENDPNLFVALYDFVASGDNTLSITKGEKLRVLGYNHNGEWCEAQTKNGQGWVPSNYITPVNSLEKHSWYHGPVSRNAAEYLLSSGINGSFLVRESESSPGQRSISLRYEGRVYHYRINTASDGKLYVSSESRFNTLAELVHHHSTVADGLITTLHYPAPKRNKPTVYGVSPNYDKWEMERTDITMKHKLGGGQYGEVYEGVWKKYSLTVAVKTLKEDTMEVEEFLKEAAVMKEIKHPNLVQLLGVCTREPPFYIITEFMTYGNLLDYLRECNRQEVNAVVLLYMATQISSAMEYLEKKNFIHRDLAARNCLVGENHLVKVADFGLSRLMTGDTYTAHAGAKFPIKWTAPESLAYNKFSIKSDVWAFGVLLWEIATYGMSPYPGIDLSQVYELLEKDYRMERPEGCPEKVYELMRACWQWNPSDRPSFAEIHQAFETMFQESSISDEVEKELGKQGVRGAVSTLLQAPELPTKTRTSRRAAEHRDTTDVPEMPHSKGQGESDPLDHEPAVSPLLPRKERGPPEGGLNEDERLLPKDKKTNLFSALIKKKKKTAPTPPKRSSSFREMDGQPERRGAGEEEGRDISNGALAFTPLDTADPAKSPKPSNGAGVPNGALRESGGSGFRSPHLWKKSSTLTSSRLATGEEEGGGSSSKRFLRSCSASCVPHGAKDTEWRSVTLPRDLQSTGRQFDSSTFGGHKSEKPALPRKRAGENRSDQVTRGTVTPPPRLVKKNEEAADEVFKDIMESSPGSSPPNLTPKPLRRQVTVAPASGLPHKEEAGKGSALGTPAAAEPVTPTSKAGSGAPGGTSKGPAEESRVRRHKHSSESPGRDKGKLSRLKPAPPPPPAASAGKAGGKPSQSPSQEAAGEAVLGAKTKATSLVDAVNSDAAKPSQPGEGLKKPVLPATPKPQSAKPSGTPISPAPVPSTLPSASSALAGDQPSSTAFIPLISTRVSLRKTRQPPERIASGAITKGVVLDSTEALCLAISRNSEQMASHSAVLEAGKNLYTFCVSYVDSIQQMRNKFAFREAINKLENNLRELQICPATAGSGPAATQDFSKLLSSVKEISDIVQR
Target sequence (Q13671 whole entry, looked up): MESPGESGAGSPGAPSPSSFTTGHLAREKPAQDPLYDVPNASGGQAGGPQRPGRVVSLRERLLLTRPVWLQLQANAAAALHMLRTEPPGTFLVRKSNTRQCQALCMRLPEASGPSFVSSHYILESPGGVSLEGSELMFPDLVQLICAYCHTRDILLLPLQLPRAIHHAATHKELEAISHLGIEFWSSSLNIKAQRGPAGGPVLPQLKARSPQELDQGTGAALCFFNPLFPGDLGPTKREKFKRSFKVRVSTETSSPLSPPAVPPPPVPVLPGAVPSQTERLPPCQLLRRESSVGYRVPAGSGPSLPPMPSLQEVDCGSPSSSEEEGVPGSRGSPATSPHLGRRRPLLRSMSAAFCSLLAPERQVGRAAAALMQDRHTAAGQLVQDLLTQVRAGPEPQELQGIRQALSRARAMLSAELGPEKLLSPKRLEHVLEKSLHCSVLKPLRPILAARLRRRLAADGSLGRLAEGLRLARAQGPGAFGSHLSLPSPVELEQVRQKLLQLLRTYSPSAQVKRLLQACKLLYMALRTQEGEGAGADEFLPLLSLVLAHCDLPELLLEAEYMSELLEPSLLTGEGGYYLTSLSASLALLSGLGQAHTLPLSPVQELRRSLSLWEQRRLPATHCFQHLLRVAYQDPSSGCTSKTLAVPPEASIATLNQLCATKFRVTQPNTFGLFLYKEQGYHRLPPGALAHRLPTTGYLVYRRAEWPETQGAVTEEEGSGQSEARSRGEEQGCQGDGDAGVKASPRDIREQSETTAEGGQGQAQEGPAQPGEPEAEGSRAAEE
pPAFAH FP inh = pPAFAH (human) enzyme inhibition; Q13093; recombinant pPAFAH, FP-rhodamine probe fluorescence polarization; inhibition, % at 3.39 µM; 330,000 compounds, 1.5% hits; AID 463082;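 active = inhibition above the mean inhibition across the screen plus 3 SD, cut at about 25% in these data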;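 also: inhibitors block binding of the rhodamine activity-based probe so polarization drops; 0% = enzyme with DMSO and 100% = wells lacking pPAFAH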
PAFAH1B3 FP inh = inhibitors of human PAFAH1B3; recombinant PAFAH1B3, FP-rhodamine probe, fluorescence polarization; Q15102; 340,000 compounds, 0.28% hits; inhibition, % at 3.39 µM;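 active = inhibition above the screen-wide average of all tested compounds plus 3 SD, cut at about 25% in these data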;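 also: 0% = enzyme with DMSO only and 100% = wells lacking PAFAH1B3 protein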
PAFAH2 FP inh = PAFAH2 (human) inhibition. recombinant PAFAH2, FP-rhodamine activity probe, fluorescence polarization. inhibition, % at 3.39 µM. 340,000 compounds, 0.99% hits;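 active = inhibition above the mean over all tested compounds plus 3 SD, cut at about 30% in these data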;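 also: inhibitors block probe labeling of enzyme so polarization drops; 0% = enzyme with DMSO and 100% = wells lacking PAFAH2 protein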
PAFAH1B2 FP inh = PAFAH1B2 (human) inhibition; P68402; recombinant PAFAH1B2, FP-rhodamine activity probe, fluorescence polarization; inhibition, % at 3.39 µM; 340,000 compounds, 1.2% hits;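 active = inhibition above the mean of all tested compounds plus 3 SD, cut at about 24% in these data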;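 also: 0% = enzyme with DMSO and 100% = wells lacking PAFAH1B2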
eLon inh = inhibits E. coli Lon protease; 360,000 compounds, 0.42% hits; P0A9M0; purified E. coli Lon protease, fluorescence polarization; inhibition, % at 7.94 µM; in the data active = inhibition above about 13%, passing the limit was not always enough;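 also: 0% = enzyme with probe and DMSO and 100% = no enzyme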
Rin1 Abl conf = Rin1-Abl interaction inhibition confirmation; shares compounds with Rin1-Abl PPI inh; TR-FRET Rin1-Abl binding, purified proteins; inhibition, % at 7.35 µM; 1,300 compounds, 49% hits
GFP quench = GFP fluorescence interference artifact; shares compounds with Rin1-Abl PPI inh; inhibitors/quenchers counterscreen; inhibition, % at 6.75 µM; 1,300 compounds, 8.5% hits; AID 602125;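 also: ABL1-eGFP fusion protein alone without its partner RIN1-SBP; 0% = protein with vehicle and 100% = wells lacking protein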
GFP quench dose = GFP fluorescence interference dose response; AID 602182; IC50, µM; GFP fluorescence interference/quenching counterscreen; shares compounds with Rin1-Abl PPI inh; 230 tested, under 10 active; call rule not given here;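 also: ABL1-eGFP fusion protein alone without its RIN1 binding partner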
Active calls of the source: *; / = not tested or not shown. Rule as the data show it, unless noted: active = inhibition above about 6.5%; inactive = the rest.

SMILES	Rin1-Abl PPI inh	pPAFAH FP inh	PAFAH1B3 FP inh	PAFAH2 FP inh	PAFAH1B2 FP inh	eLon inh	Rin1 Abl conf	GFP quench	others
CCOC(=O)CCCCCC(=O)Nc1ccc2c(c1)C(=O)N([C@H](C)CO)C[C@H](C)[C@@H](CN(C)C(=O)Nc1ccccc1)OCCCC[C@@H](C)O2	16*	/	/	/	/	4	22*	-1	GFP quench dose=>68
CC1CCN(C(=O)c2ccc(N3CCOCC3)c([N+](=O)[O-])c2)CC1	8.9*	6	5	6	4	-3	-3	-1
Cc1nnc(SCC(=O)Nc2ccccc2F)n1-c1ccc(F)cc1	-1	-1	-3	-3	2	-8	/	/
Cc1ccc2nc(N3CCN(c4ccccc4)CC3)c(C=O)c(=O)n2c1	2	-5	4	2	-1	8	/	/
COCCn1c(SCC(=O)Nc2ccc3c(c2)OCCO3)nc2ccccc2c1=O	7.0*	/	/	/	/	2	-1	-1
COc1ccc(S(=O)(=O)Nc2c(C)nn(C)c2C)cc1Br	2	4	7	-9	2	-4	/	/
N#CCCN(C(=O)CSc1ncccn1)c1ccc2c(c1)OCCO2	8.2*	0	2	0	5	-2	8.8*	-1
CCOc1ccc(CNC(=O)c2nnc(CS(=O)(=O)c3ccccc3)o2)cc1OC	0	4	-12	0	5	0	/	/
OC(c1ccccc1)(c1ccccc1)c1nccn1-c1ccccc1	2	/	2	6	7	-11	/	/
Cn1cc(Cc2ccc(C(=O)N3CCN(Cc4ccccc4)CC3)cn2)c2ccccc21	-3	/	/	/	/	15	/	/
Cc1cc(C)n(CC(C)Nc2nc3nonc3nc2N2CCCCC2)n1 (configuration not stated)	3	-4	7	4	2	4	/	/
COC(=O)c1c(NC(=O)/C=C/C(=O)O)sc(C)c1-c1ccc(C)cc1	-2	15	5	7	5	-7	/	/
O=C(COC(=O)c1ccccn1)NC(=O)c1ccccc1	1	-3	2	0	2	4	/	/
COc1ccc(CCNS(=O)(=O)c2ccc(-n3cnnn3)cc2)cc1OC	-1	1	8	20	5	-6	/	/
CN(C)c1nc(F)c(F)c(S(=O)(=O)c2ccccc2)c1F	2	1	14	0	9	-5	/	/
O=C(NC(NC(=S)Nc1ccccc1C(=O)O)C(Cl)(Cl)Cl)c1ccco1 (configuration not stated)	7.0*	3	4	8	8	5	0	1
COc1cccc(CNC(=O)c2cc(=O)[nH]c3ccc(S(=O)(=O)N4CCOCC4)cc23)c1	3	1	6	3	0	-6	/	/
Cc1[nH][nH]c(=O)c1C(c1c(C)[nH][nH]c1=O)c1cn(Cc2cccc3ccccc23)c2ccccc12	19*	20	19	16	10	1	6.5*	3
COc1ccc(Br)cc1S(=O)(=O)Nc1ncn[nH]1	0	1	-4	-4	-1	2	/	/
CC(=O)c1cccc(-n2nnnc2SCC(=O)Nc2cc(C)on2)c1	1	5	10	-10	2	4	/	/
Cc1ccc(-c2csc3ncnc(NCCN4CCOCC4)c23)cc1	-1	5	6	7	2	0	/	/
COc1ccc(S(=O)(=O)N(C)C[C@H]2Oc3ccc(NC(=O)C4CC4)cc3C(=O)N([C@H](C)CO)C[C@@H]2C)cc1	19*	2	4	-6	4	13	26*	-1
Cc1nn(CC(=O)Nc2ccc3c(c2)nc2n3CCOC2)c(=O)c2ccccc12	10*	18	1	-2	-3	-2	-1	1
Cc1ccc(NC(=O)CN2CCCCCC2)c(Br)c1	10*	/	-2	3	6	-1	-3	-1
